Assay [1] can be described thus: Nuclear factor erythroid 2-related factor 2/antioxidant responsive element (Nrf2/ARE) small molecule agonists: qHTS cell viability counter screen in human keratinocytes (AID 1919968; active = well fitted curve in the direction sought with a large enough effect in the repeat runs; an effect the other way counts as inactive or inconclusive; note: nearly all actives have a fitted effect of over 55% in size). The method, boiled down:
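KeratinoSens cells (HaCaT keratinocytes stably carrying an ARE-luciferase reporter) were seeded at 1,500 cells/well and rested 5 h at 37 C/5% CO2. They were then exposed to compounds in DMSO for 23 h. Viability was read by CellTiter-Fluor fluorescence after 1 h.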
For orientation: qHTS replaces the single test concentration by a dilution series.

Assay [2] in a line: Nuclear factor erythroid 2-related factor 2/antioxidant responsive element (Nrf2/ARE) small molecule agonists: luciferase reporter gene qHTS assay in human keratinocytes (AID 1919969). Note: nearly all actives have a fitted effect of over 35% in size. For orientation: Reporter assays use an easily measured gene product as a stand-in for the process of interest.
For assay [3], the target named is Gonadotropin-releasing hormone receptor (Homo sapiens) (UniProt P30968). Description: Human gonadotropin-releasing hormone receptor (GnRHR) small molecule agonists, calcium flux assay in GnRHR-HEK293 cells (AID 1920063). Note: nearly all actives have a fitted effect of over 35% in size. The method, boiled down: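 HEK293 cells stably expressing human GnRHR were plated 18 h at 37 °C, loaded with calcium dye 1 h at 37 °C, then given compound in agonist mode; fluorescence (Ex/Em 480/540) read kinetically for 3 min at 1 s intervals.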
Gonadotropin-releasing hormone receptor (Homo sapiens), sequence (P30968 whole entry, looked up): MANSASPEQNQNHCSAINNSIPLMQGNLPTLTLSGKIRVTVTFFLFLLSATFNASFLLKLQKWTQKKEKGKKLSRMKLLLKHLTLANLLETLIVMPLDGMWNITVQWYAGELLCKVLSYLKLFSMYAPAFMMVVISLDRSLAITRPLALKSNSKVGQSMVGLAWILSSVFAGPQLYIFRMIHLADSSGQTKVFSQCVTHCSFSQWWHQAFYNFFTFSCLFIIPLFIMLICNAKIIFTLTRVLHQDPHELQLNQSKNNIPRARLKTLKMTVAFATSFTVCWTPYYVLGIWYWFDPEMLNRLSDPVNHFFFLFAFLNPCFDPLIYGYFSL

Assay [4] concerns the target KiSS-1 receptor (Homo sapiens) (UniProt Q969F8). Description: Human kisspeptin (KISS1R) small molecule agonists, calcium flux assay in KISS1R-HEK293 cells (AID 1920064; active = well fitted curve in the direction sought with a large enough effect in the repeat runs; an effect the other way counts as inactive or inconclusive). In short, it runs like this: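 HEK293 cells stably expressing human KISS1R were plated 18 h at 37 °C, loaded with calcium dye for 1 h at 37 °C, then given compound by pin tool. Fluorescence (Ex/Em 480/540) was read kinetically for 3 min.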

Assay [5] in a line: G protein-coupled receptor (GPCR) small molecule agonists, calcium flux assay: HEK293 wild type cell line counter screen (AID 1920065). The method, boiled down:
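Cells were plated and cultured 18 h at 37 C/5% CO2, then loaded with calcium dye for 1 h at 37 C. Compounds in DMSO were pin-transferred in agonist mode, and fluorescence (Ex/Em 480/540) was read kinetically for 3 min at 1 s intervals.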
A general note: Calcium flux is commonly read through the fluorescence of an indicator in the cells.

Assay [6] in a line: p53 small molecule agonists, cell-based qHTS assay with human liver microsomes: qHTS cell viability counter screen (AID 1963579). Note: nearly all actives have a fitted effect of over 45% in size. The method, boiled down: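 Metabolic activation used human liver microsomes and NADPH, both 0.5 mg/mL final, over 16 hours at 37 C on p53RE-bla cells (4,000/well). Cytotoxicity measured by CellTiter-Glo luminescence, 30 min at room temperature.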
A short description of assay [7]: p53 small molecule agonists, cell-based qHTS assay with rat liver microsomes: qHTS cell viability counter screen (AID 1963580). Note: nearly all actives have a fitted effect of over 45% in size. The method, boiled down: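 Intracellular ATP, by CellTiter-Glo luminescence, defines viability. HCT-116 p53RE-bla cells, 4,000 per well, were compound-treated in the presence of rat liver microsomes and NADPH for 16 h at 37 C.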
Assay [8] is described as follows: p53 small molecule agonists, cell-based qHTS assay: qHTS cell viability counter screen (AID 1963581). Note: nearly all actives have a fitted effect of over 45% in size. In short, it runs like this:
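p53RE-bla HCT-116 cells were exposed to compounds for 16 h at 37 C; after the beta-lactamase FRET read in the same wells, CellTiter-Glo was added and luminescence (intracellular ATP) read after 30 min at room temperature.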

The target of assay [9] is 5-hydroxytryptamine receptor 2A (Homo sapiens) (UniProt P28223). Description: 5-hydroxytryptamine receptor 2A (HTR2A) small molecule antagonists, cell-based qHTS assay (AID 1963586). Note: nearly all actives have a fitted effect of over 45% in size. In short, it runs like this:
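Antagonist-mode intracellular calcium assay: DOI (4 nM) added after 5 min compound pre-incubation at room temperature to dye-loaded HTR2A-CHO cells. Fluorescence followed for 3 min, sampled every second.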

For assay [10] the target is unchanged. Description: 5-hydroxytryptamine receptor 2A (HTR2A) small molecule agonists, cell-based qHTS assay (AID 1963587). Note: nearly all actives have a fitted effect of over 30% in size. In short, it runs like this: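 Kinetic calcium-flux fluorescence (2 min, 1 sec intervals) after compound addition in agonist mode. HTR2A-CHO cells were cultured 18 h, then dye-loaded 1 h at 37 C.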
Assay [11] has as its target Muscarinic acetylcholine receptor M1 (Homo sapiens) (UniProt P11229). The assay is described as follows: Cholinergic receptor muscarinic 1 (CHRM1) small molecule antagonists, cell-based qHTS assay (AID 1963588). Note: nearly all actives have a fitted effect of over 40% in size. In short, it runs like this: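 CHRM1-CHO calcium-flux assay, antagonist mode. Cells were seeded 18 h, dye-loaded 1 h at 37 C and given compound for 5 min at RT, then acetylcholine was added at 50nM. FDSS fluorescence was read 3 min; 15 concentrations, three runs.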

For assay [12] the target is unchanged. The assay is described as follows: Cholinergic receptor muscarinic 1 (CHRM1) small molecule agonists, cell-based qHTS assay (AID 1963589). Note: nearly all actives have a fitted effect of over 35% in size. The method, boiled down: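 CHO cells stably expressing human CHRM1, seeded 18 h at 37 C/5% CO2, dye-loaded 1 h at 37 C, then given compound in agonist mode; intracellular calcium fluorescence read kinetically at 1 s intervals. Fifteen concentrations, three independent runs.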

A short description of assay [13]: cAMP Responsive Elements (CRE) small molecule agonists, cell-based qHTS assay (AID 1963590). In short, it runs like this: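 CRE-bla HEK 293T cells in DMEM with 10% dialyzed FBS, NEAA, pyruvate and 25 mM HEPES were plated 18 h at 37 C/5% CO2, then exposed to compounds in DMSO for 3 h before LiveBLAzer B/G FRET substrate addition.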
A short description of assay [14]: cAMP Responsive Elements (CRE) small molecule antagonists, cell-based qHTS assay (AID 1963591; active = well fitted inhibition curve with a large enough effect in the signal ratio in the repeat runs, not every such curve was filed as active; the % refers to the signal ratio). In short, it runs like this: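 CRE-bla HEK293T cells were plated 18 h at 37 °C/5% CO2, pinned with compound in DMSO, then stimulated with NKH477 at 0.25 uM final for 3 h. LiveBLAzer B/G FRET substrate was added and plates incubated 2 h at room temperature.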
Assay [15] concerns the target Beta-2 adrenergic receptor (Homo sapiens) (UniProt P07550). Description: Adrenergic beta2 receptor (ADRB2) small molecule antagonists, cell-based qHTS assay (AID 1963592). Note: nearly all actives have a fitted effect of over 50% in size. Note: potency is the fitted concentration of half-maximal effect. In short, it runs like this:
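Cells (CHO, stable ADRB2 overexpression) incubated 18-20hr at 37C; compounds added from DMSO; agonist mix (1nM isoproterenol, 100uM IBMX, 25uM Ro-20-1724) added; 0.5hr RT; d2-cAMP and anti-cAMP-cryptate added; 1hr RT; 665/615 nm read.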

Assay [16] has the same target. Description: Adrenergic beta2 receptor (ADRB2) small molecule agonists, cell-based qHTS assay (AID 1963593).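 Note: CHO cells stably overexpressing human ADRB2.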 In short, it runs like this: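 CHO cells stably over-expressing ADRB2 were plated overnight at 37C, then dosed with compounds plus a stimulation mix containing 100uM IBMX and 25uM Ro-20-1724 for 0.5hr at room temperature. cAMP was measured by HTRF competition, 1hr.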

In assay [17] the target is D(2) dopamine receptor (Homo sapiens) (UniProt P14416). Description: Dopamine D2 receptor (DRD2) small molecule antagonists, cell-based qHTS assay (AID 1963595; active = well fitted inhibition curve with a large enough effect in the signal ratio in the repeat runs, with a control signal flat; the % refers to the signal ratio). The method, boiled down: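 Cells were plated and grown for 24 h at 37 °C. Ro20-1724 (0.1 mM final) went in first, then compound for 10 min. NKH477 (200 nM) with quinpirole (12 nM) followed for 30 min at RT, then HTRF detection reagents for 1 h.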
D(2) dopamine receptor (Homo sapiens), sequence (P14416 whole entry, looked up): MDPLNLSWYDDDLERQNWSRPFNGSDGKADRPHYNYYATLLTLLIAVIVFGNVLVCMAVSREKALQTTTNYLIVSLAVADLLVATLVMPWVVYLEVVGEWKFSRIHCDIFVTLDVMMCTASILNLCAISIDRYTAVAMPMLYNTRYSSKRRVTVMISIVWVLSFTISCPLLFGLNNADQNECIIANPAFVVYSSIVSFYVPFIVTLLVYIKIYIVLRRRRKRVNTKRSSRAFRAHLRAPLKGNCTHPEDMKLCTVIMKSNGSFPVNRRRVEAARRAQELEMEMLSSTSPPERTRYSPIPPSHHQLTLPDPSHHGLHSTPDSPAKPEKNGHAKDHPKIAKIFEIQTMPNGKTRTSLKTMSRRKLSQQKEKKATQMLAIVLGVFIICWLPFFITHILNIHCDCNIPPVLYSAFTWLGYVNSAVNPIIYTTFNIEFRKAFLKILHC

The target is the same in assay [18]. Description: Dopamine D2 receptor (DRD2) small molecule agonists, cell-based qHTS assay (AID 1963594). Note: nearly all actives have a fitted effect of over 35% in size. In short, it runs like this:
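cAMP accumulation in DRD2-HEK293 cells measured by HTRF after 1 h detection; compounds added 10 min before NKH477 (200nM […]) forskolin-analogue stimulation, 30 min at room temperature, with Ro20-1724 present at 0.1 mM final.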

The structures appear in SMILES notation. Values without a mark were called inactive. Results filed as inconclusive are left out. Calls of active or inactive are those of the source. Unless noted, calls come from the whole dose curve.

Beta-2 adrenergic receptor (Homo sapiens), sequence (P07550 whole entry, looked up): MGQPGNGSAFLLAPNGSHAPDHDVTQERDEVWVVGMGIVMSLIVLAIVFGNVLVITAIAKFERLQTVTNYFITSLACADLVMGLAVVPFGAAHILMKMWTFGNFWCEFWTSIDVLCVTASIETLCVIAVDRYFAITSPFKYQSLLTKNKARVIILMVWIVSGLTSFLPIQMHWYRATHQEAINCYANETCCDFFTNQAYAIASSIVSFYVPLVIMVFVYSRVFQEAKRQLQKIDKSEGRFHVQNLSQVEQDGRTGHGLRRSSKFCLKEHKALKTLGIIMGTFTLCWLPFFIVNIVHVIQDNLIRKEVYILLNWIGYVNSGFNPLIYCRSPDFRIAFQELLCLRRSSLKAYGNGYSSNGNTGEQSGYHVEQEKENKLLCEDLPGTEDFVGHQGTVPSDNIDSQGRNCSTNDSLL
KiSS-1 receptor (Homo sapiens), sequence (Q969F8 whole entry, looked up): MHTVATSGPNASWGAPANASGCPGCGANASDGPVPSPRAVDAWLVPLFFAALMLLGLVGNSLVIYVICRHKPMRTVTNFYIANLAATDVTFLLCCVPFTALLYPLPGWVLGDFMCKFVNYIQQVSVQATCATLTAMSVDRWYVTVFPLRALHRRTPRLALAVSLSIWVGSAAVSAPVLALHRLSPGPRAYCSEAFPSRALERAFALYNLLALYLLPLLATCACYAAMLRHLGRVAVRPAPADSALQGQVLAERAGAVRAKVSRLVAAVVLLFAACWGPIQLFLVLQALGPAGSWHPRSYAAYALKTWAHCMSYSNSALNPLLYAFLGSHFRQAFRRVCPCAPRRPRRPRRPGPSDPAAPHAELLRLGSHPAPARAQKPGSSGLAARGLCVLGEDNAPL
5-hydroxytryptamine receptor 2A (Homo sapiens), sequence (P28223 whole entry, looked up): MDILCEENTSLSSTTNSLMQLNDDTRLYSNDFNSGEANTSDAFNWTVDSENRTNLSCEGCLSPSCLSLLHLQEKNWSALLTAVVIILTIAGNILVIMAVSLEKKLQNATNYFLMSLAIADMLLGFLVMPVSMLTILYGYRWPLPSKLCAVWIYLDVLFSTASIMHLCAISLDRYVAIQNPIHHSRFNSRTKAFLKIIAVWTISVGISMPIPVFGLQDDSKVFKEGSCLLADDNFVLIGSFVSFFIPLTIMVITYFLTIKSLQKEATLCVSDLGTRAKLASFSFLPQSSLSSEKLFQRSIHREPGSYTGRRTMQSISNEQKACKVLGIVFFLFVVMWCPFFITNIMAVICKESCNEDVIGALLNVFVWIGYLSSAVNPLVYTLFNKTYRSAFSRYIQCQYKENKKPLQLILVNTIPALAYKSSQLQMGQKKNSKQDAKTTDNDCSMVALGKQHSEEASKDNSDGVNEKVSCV
Muscarinic acetylcholine receptor M1 (Homo sapiens), sequence (P11229 whole entry, looked up): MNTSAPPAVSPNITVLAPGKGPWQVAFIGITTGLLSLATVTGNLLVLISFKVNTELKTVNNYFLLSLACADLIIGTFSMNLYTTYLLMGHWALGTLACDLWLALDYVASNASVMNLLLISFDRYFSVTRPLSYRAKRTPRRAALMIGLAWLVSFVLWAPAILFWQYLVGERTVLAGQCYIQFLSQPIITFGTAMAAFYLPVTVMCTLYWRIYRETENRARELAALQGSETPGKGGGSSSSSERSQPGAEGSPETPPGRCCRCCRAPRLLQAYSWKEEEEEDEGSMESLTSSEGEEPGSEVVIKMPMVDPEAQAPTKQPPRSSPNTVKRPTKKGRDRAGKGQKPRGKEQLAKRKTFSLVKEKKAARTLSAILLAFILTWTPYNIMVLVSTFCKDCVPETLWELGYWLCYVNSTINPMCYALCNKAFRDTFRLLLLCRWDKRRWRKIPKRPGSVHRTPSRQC

With `CCOc1ccc(OCC)c(Cl)c1`, the Potency entry in assay [1], in [2], in assay [3], in assay [4], in assay [5] and in [6] was “inactive” each time. For the same compound, the Potency entry in [7], in assay [8], in assay [9], in [10], in assay [11] and in assay [12] was “inactive” each time. Besides, the Potency result in assay [13], in assay [14], in [15], in assay [16] and in [17] was “inactive” in each case.

Regarding `CCCCCCCCCCCCCBr`, the Potency entry in [1], in assay [2], in assay [3], in assay [4], in assay [5] and in [6] was “inactive” in each case. Besides, the Potency result in [7], in assay [8], in assay [9], in assay [10], in assay [11] and in assay [12] was “inactive” throughout. Besides, the Potency entry in assay [13], in assay [14], in assay [15], in [16], in assay [18] and in assay [17] was “inactive” throughout.

Turning to `O=c1c2ccccc2oc2ccccc12`, the Potency entry in assay [1], in [2], in [3], in assay [4], in assay [5] and in assay [6] was “inactive” in each case. In addition, the Potency entry in assay [7], in assay [8], in [9], in assay [10], in assay [11] and in assay [12] was “inactive” throughout. For the same compound, the Potency entry in assay [13], in assay [14], in [15], in [16], in assay [18] and in assay [17] was “inactive” in each case.

Turning to `CN(C)C(=O)COC(=O)Cc1ccc(OC(=O)c2ccc(N=C(N)N)cc2)cc1`, the Potency result in assay [1], in assay [2], in assay [3], in assay [4], in [5] and in assay [6] was “inactive” throughout. Further, the Potency entry in assay [7], in assay [8], in assay [9], in assay [10], in assay [11] and in assay [12] was “inactive” throughout. For the same compound, the Potency result in [13], in assay [14], in assay [15], in assay [16], in [18] and in [17] was “inactive” throughout.

With `CCCCCCCC/C=C\CCCCCCCCO`, the Potency result in assay [1], in assay [2], in assay [3], in assay [4], in assay [5] and in assay [6] was “inactive” throughout. Moreover, the Potency entry in [7], in assay [8], in assay [9], in [10], in assay [11] and in [12] was “inactive” each time. The Potency result in assay [13], in assay [14], in [18] and in [17] was “inactive” throughout. For the same compound, the Potency in [15] is 54.4 µM (active).

For the compound `COc1ccc(CCO)cc1`, the Potency result in assay [1], in assay [2], in assay [3], in assay [4], in [5] and in assay [6] was “inactive” in each case. Besides, the Potency entry in [7], in assay [8], in assay [9], in [10], in [11] and in [12] was “inactive” each time. In addition, the Potency entry in assay [13], in assay [14], in [15], in assay [16], in [18] and in assay [17] was “inactive” throughout.

Take `CC(O)CN` (centres undefined): the Potency entry in assay [1], in assay [2], in [3], in assay [4], in [5] and in assay [6] was “inactive” in each case. Also, the Potency result in [7], in [8], in [9], in assay [10], in [11] and in assay [12] was “inactive” each time. Moreover, the Potency result in [13], in assay [14], in assay [15] and in [18] was “inactive” throughout.

`COCCCOCCCOC`: the Potency result in assay [1], in [2], in assay [3], in assay [4], in assay [5] and in assay [6] was “inactive” each time. Moreover, the Potency entry in assay [7], in [8], in [9], in [10], in [11] and in assay [12] was “inactive” each time. Also, the Potency entry in assay [13], in assay [14], in assay [15], in [16] and in assay [17] was “inactive” each time.

Source of the values: PubChem BioAssay (Tox21).
